In PubChem BioAssay AID1159580 (chemical genetic matrix, 2015):
About 2,000 (36%) of roughly 5,500 compounds were called active. Not shown: some 18% with an inconclusive outcome. Rule as the data show it: active = normalized growth mostly below about 0.91 (no sharp cut-off); inconclusive = no clear call, values can overlap the other calls; inactive = mostly above about 0.92. This is one part of the list.

Assay: chemical genetic growth profiling, strain panel (AID 1159580);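 also: tested at 20 µM; growth read once vehicle control cultures reached saturation at 30 °C; 1 = growth at the plate median or of vehicle wells; lower values mean less growth of the strain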
Conditions: growth OD

Measured: normalized growth

CN(C)C1C(=O)C(C(N)=O)=C(O)C2(O)C(=O)C3=C(O)c4c(O)ccc(Cl)c4C(C)(O)C3CC12 (stereo unspecified)
inactive: S. cerevisiae deletion strains, locus YAL013W, strain DEP1, hits give low values 1 | S. cerevisiae deletion strains, locus YBR021W, strain FUR4, hits give low values 0.979 | S. cerevisiae deletion strains, locus YBR229C, strain ROT2, hits give low values 0.991 | S. cerevisiae deletion strains, locus YCL029C, strain bik1, hits give low values 0.975 | S. cerevisiae deletion strains, locus YDL035C, strain GPR1, hits give low values 1.01 | S. cerevisiae deletion strains, locus YDL074C, strain BRE1, hits give low values 1.06 | S. cerevisiae deletion strains, locus YDL101C, strain DUN1, hits give low values 0.995 | S. cerevisiae deletion strains, locus YDL134C, strain PPH21, hits give low values 0.992 | S. cerevisiae deletion strains, locus YDL185W, strain tfp1, hits give low values 0.993 | S. cerevisiae deletion strains, locus YDL192W, strain arf1, hits give low values 0.99 | S. cerevisiae deletion strains, locus YDR101C, strain arx1, hits give low values 0.997 | S. cerevisiae deletion strains, locus YDR150W, strain NUM1, hits give low values 0.992 | S. cerevisiae deletion strains, locus YDR162C, strain NBP2, hits give low values 1.01 | S. cerevisiae deletion strains, locus YDR318W, strain mcm21, hits give low values 0.99 | S. cerevisiae deletion strains, locus YDR388W, hits give low values 0.991 | S. cerevisiae deletion strains, locus YDR502C, strain sam2, hits give low values 0.993 | S. cerevisiae deletion strains, locus YEL061C, strain CIN8, hits give low values 0.999 | S. cerevisiae deletion strains, locus YER110C, hits give low values 0.984 | S. cerevisiae deletion strains, locus YER155C, strain BEM2, hits give low values 0.997 | S. cerevisiae deletion strains, locus YER167W, strain BCK2, hits give low values 0.988 | S. cerevisiae deletion strains, locus YGL078C, strain dbp3, hits give low values 0.99 | S. cerevisiae deletion strains, locus YGL086W, strain mad1, hits give low values 0.982 | S. cerevisiae deletion strains, locus YGL248W, strain PDE1, hits give low values 0.985 | S. cerevisiae deletion strains, locus YGR078C, strain PAC10, hits give low values 1.02 | S. cerevisiae deletion strains, locus YGR135W, strain pre9, hits give low values 1.01 | S. cerevisiae deletion strains, locus YGR229C, strain SMI1, hits give low values 1.04 | S. cerevisiae deletion strains, locus YGR252W, strain gcn5, hits give low values 0.948 | S. cerevisiae deletion strains, locus YHR030C, strain SLT2, hits give low values 0.99 | S. cerevisiae deletion strains, locus YHR079C, strain IRE1 (second series), hits give low values 0.979 | S. cerevisiae deletion strains, locus YHR094C, strain hxt1, hits give low values 0.991 | S. cerevisiae deletion strains, locus YHR129C, strain ARP1, hits give low values 0.994 | S. cerevisiae deletion strains, locus YHR200W, strain rpn10, hits give low values 0.98 | S. cerevisiae deletion strains, locus YIL066C, strain RNR3, hits give low values 0.993 | S. cerevisiae deletion strains, locus YIL073C, strain SPO22, hits give low values 0.96 | S. cerevisiae deletion strains, locus YIL125W, strain kgd1, hits give low values 1 | S. cerevisiae deletion strains, locus YIR030C, strain dcg1, hits give low values 0.986 | S. cerevisiae deletion strains, locus YJL095W, strain BCK1, hits give low values 1.03 | S. cerevisiae deletion strains, locus YJL134W, strain LCB3, hits give low values 0.991 | S. cerevisiae deletion strains, locus YJL168C, strain set2, hits give low values 0.991 | S. cerevisiae deletion strains, locus YJL187C, strain SWE1 (second series), hits give low values 0.996 | S. cerevisiae deletion strains, locus YJR043C, strain POL32, hits give low values 0.984 | S. cerevisiae deletion strains, locus YJR075W, strain HOC1, hits give low values 1.01 | S. cerevisiae deletion strains, locus YKL009W, strain mrt4, hits give low values 0.964 | S. cerevisiae deletion strains, locus YKL068W, hits give low values 0.996 | S. cerevisiae deletion strains, locus YKL085W, strain MDH1 (second series), hits give low values 0.984 | S. cerevisiae deletion strains, locus YKL085W, strain MDH1, hits give low values 0.984 | S. cerevisiae deletion strains, locus YKL190W, strain CNB1, hits give low values 1 | S. cerevisiae deletion strains, locus YKR001C, strain vps1, hits give low values 0.985 | S. cerevisiae deletion strains, locus YLR039C, strain RIC1, hits give low values 0.964 | S. cerevisiae deletion strains, locus YLR058C, strain SHM2, hits give low values 0.991 | S. cerevisiae deletion strains, locus YLR102C, strain apc9, hits give low values 0.985 | S. cerevisiae deletion strains, locus YLR262C, strain YPT6, hits give low values 0.985 | S. cerevisiae deletion strains, locus YLR268W, strain sec22, hits give low values 0.999 | S. cerevisiae deletion strains, locus YLR330W, strain CHS5, hits give low values 0.991 | S. cerevisiae deletion strains, locus YLR342W, strain FKS1 (second series), hits give low values 0.932 | S. cerevisiae deletion strains, locus YLR371W, strain rom2, hits give low values 0.979 | S. cerevisiae deletion strains, locus YLR418C, strain cdc73, hits give low values 1.02 | S. cerevisiae deletion strains, locus YML016C, strain PPZ1, hits give low values 0.986 | S. cerevisiae deletion strains, locus YML032C, strain rad52, hits give low values 0.98 | S. cerevisiae deletion strains, locus YML124C, strain tub3, hits give low values 0.989 | S. cerevisiae deletion strains, locus YMR078C, strain ctf18, hits give low values 0.983 | S. cerevisiae deletion strains, locus YMR223W, strain ubp8, hits give low values 0.97 | S. cerevisiae deletion strains, locus YMR263W, strain SAP30, hits give low values 1.02 | S. cerevisiae deletion strains, locus YMR307W, strain GAS1, hits give low values 0.937 | S. cerevisiae deletion strains, locus YNL067W, strain RPL9B, hits give low values 1.03 | S. cerevisiae deletion strains, locus YNL128W, strain TEP1, hits give low values 1.02 | S. cerevisiae deletion strains, locus YNL153C, strain GIM3, hits give low values 1.01 | S. cerevisiae deletion strains, locus YNL233W, strain BNI4, hits give low values 0.999 | S. cerevisiae deletion strains, locus YNL250W, strain rad50, hits give low values 1 | S. cerevisiae deletion strains, locus YNL271C, strain bni1, hits give low values 0.998 | S. cerevisiae deletion strains, locus YNL298W, strain CLA4, hits give low values 0.994 | S. cerevisiae deletion strains, locus YNL307C, strain MCK1, hits give low values 0.976 | S. cerevisiae deletion strains, locus YNL322C, strain KRE1, hits give low values 1 | S. cerevisiae deletion strains, locus YNR052C, strain pop2, hits give low values 0.974 | S. cerevisiae deletion strains, locus YOL006C, strain TOP1, hits give low values 1.09 | S. cerevisiae deletion strains, locus YOL012C, strain htz1 0.811 | S. cerevisiae deletion strains, locus YOL147C, strain pex11, hits give low values 0.992 | S. cerevisiae deletion strains, locus YOR061W, strain CKA2, hits give low values 0.997 | S. cerevisiae deletion strains, locus YOR069W, strain VPS5, hits give low values 0.993 | S. cerevisiae deletion strains, locus YOR136W, strain idh2, hits give low values 0.992 | S. cerevisiae deletion strains, locus YOR144C, strain elg1, hits give low values 0.985 | S. cerevisiae deletion strains, locus YOR184W, strain ser1, hits give low values 0.973 | S. cerevisiae deletion strains, locus YOR316C, strain cot1, hits give low values 0.971 | S. cerevisiae deletion strains, locus YPL055C, strain LGE1, hits give low values 1.04 | S. cerevisiae deletion strains, locus YPL241C, strain CIN2, hits give low values 0.997 | S. cerevisiae deletion strains, locus YPR119W, strain clb2, hits give low values 0.998 | S. cerevisiae deletion strains, locus YPR141C, strain kar3, hits give low values 1 | S. cerevisiae deletion strains, locus YPR163C, strain tif3, hits give low values 0.991 | S. cerevisiae deletion strains, locus YPR167C, strain met16, hits give low values 0.992 | S. cerevisiae deletion strains, strain wtn01, hits give low values 0.988 | S. cerevisiae strains, strain wild type, hits give low values 1
